# From PubChem BioAssay AID1159580 (chemical genetic matrix, 2015)
# Where “and” joins values, the source holds several entries; their conditions need not be identical. Equal values may be shown once. Out of some 5,500 compounds screened, about 2,000 (36%) were called active. Inconclusive results (about 18%) are left out. Some of the results follow. Unmarked numbers belong to inactive results. Cut-off read from the data, not from the text of the source: active = normalized growth mostly below about 0.91 (no sharp cut-off); inconclusive = no clear call, values can overlap the other calls; inactive = mostly above about 0.92.
# Assay: chemical genetic growth profiling, strain panel (AID 1159580);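 note: tested at 20 µM; growth read once vehicle control cultures reached saturation at 30 °C; 1 = growth at the plate median or of vehicle wells; lower values mean less growth of the strain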
# Conditions: S. cerevisiae deletion strains, growth OD
smiles,measurement,setting,value
C=C1c2c(Cl)ccc(O)c2C(O)=C2C(=O)[C@]3(O)C(O)=C(C(N)=O)C(=O)[C@@H](N(C)C)[C@@H]3[C@@H](O)[C@H]12,normalized growth,"locus YAL013W, strain DEP1, active compounds read low",0.972
same,normalized growth,"locus YAL021C, strain ccr4, active compounds read low",0.964
same,normalized growth,"locus YAL026C, strain drs2, active compounds read low",0.934
same,normalized growth,"locus YAL030W, strain snc1, active compounds read low",0.981
same,normalized growth,"locus YBL061C, strain skt5, active compounds read low",0.976
same,normalized growth,"locus YBR009C, strain hhf1, active compounds read low",0.958
same,normalized growth,"locus YBR021W, strain FUR4, active compounds read low",0.914
same,normalized growth,"locus YBR023C, strain chs3, active compounds read low",0.966
same,normalized growth,"locus YBR171W, strain sec66, active compounds read low",0.999
same,normalized growth,"locus YBR229C, strain ROT2, active compounds read low",0.977
same,normalized growth,"locus YBR231C, strain swc5, active compounds read low",0.978
same,normalized growth,"locus YBR279W, strain paf1, active compounds read low",0.956
same,normalized growth,"locus YCL011C, strain gbp2, active compounds read low",0.935
same,normalized growth,"locus YCL016C, strain dcc1, active compounds read low",0.936
same,normalized growth,"locus YCL029C, strain bik1, active compounds read low",0.948
same,normalized growth,"locus YCL061C, strain MRC1, active compounds read low",0.954
same,normalized growth,"locus YCL069W, strain vba3, active compounds read low",0.977
same,normalized growth,"locus YCR088W, strain abp1, active compounds read low",0.981
same,normalized growth,"locus YDL005C, strain med2, active compounds read low",0.99
same,normalized growth,"locus YDL035C, strain GPR1, active compounds read low",0.954
same,normalized growth,"locus YDL040C, strain nat1, active compounds read low",0.993
same,normalized growth,"locus YDL074C, strain BRE1, active compounds read low",0.946
same,normalized growth,"locus YDL101C, strain DUN1, active compounds read low",0.965
same,normalized growth,"locus YDL134C, strain PPH21, active compounds read low",0.909
same,normalized growth,"locus YDL185W, strain tfp1, active compounds read low",0.961
same,normalized growth,"locus YDL192W, strain arf1, active compounds read low",0.95
same,normalized growth,"locus YDR001C, strain nth1, active compounds read low",0.973
same,normalized growth,"locus YDR069C, strain doa4, active compounds read low",0.965
same,normalized growth,"locus YDR101C, strain arx1, active compounds read low",0.961
same,normalized growth,"locus YDR137W, strain rgp1, active compounds read low",0.977
same,normalized growth,"locus YDR150W, strain NUM1, active compounds read low",0.98
same,normalized growth,"locus YDR159W, strain sac3, active compounds read low",0.966
same,normalized growth,"locus YDR162C, strain NBP2, active compounds read low",0.945
same,normalized growth,"locus YDR195W, strain ref2",1.01
same,normalized growth,"locus YDR297W, strain sur2, active compounds read low",0.981
same,normalized growth,"locus YDR318W, strain mcm21, active compounds read low",0.947
same,normalized growth,"locus YDR334W, strain swr1, active compounds read low",0.949
same,normalized growth,"locus YDR335W, strain msn5, active compounds read low",0.967
same,normalized growth,"locus YDR388W, active compounds read low",0.986
same,normalized growth,"locus YDR392W, strain spt3, active compounds read low",0.849
same,normalized growth,"locus YDR502C, strain sam2, active compounds read low",0.98
same,normalized growth,"locus YEL003W, strain gim4, active compounds read low",0.967
same,normalized growth,"locus YEL037C, strain rad23, active compounds read low",0.962
same,normalized growth,"locus YEL061C, strain CIN8 (second series), active compounds read low",0.974
same,normalized growth,"locus YEL061C, strain CIN8, active compounds read low",0.976
same,normalized growth,"locus YER015W, strain faa2, active compounds read low",0.912 (active)
same,normalized growth,"locus YER016W, strain bim1, active compounds read low",0.964
same,normalized growth,"locus YER110C, active compounds read low",0.989
same,normalized growth,"locus YER111C, strain swi4, active compounds read low",0.949
same,normalized growth,"locus YER155C, strain BEM2 (second series), active compounds read low",0.947
same,normalized growth,"locus YER155C, strain BEM2, active compounds read low",0.992
same,normalized growth,"locus YER167W, strain BCK2, active compounds read low",0.962
same,normalized growth,"locus YFR010W, strain ubp6, active compounds read low",0.958
same,normalized growth,"locus YGL078C, strain dbp3, active compounds read low",0.964
same,normalized growth,"locus YGL086W, strain mad1, active compounds read low",0.964
same,normalized growth,"locus YGL167C, strain pmr1, active compounds read low",0.971
same,normalized growth,"locus YGL173C, strain kem1, active compounds read low",0.983
same,normalized growth,"locus YGL227W, strain vid30, active compounds read low",0.997
same,normalized growth,"locus YGL240W, strain doc1, active compounds read low",1.01
same,normalized growth,"locus YGL248W, strain PDE1, active compounds read low",0.916
same,normalized growth,"locus YGL253W, strain hxk2, active compounds read low",0.968
same,normalized growth,"locus YGR078C, strain PAC10, active compounds read low",0.882
same,normalized growth,"locus YGR135W, strain pre9, active compounds read low",0.94
same,normalized growth,"locus YGR229C, strain SMI1, active compounds read low",0.957
same,normalized growth,"locus YGR252W, strain gcn5, active compounds read low",0.967
same,normalized growth,"locus YHR013C, strain ard1, active compounds read low",0.975
same,normalized growth,"locus YHR027C, strain rpn1, active compounds read low",0.962
same,normalized growth,"locus YHR030C, strain SLT2, active compounds read low",0.969 and 0.993
same,normalized growth,"locus YHR079C, strain IRE1 (second series), active compounds read low",0.961
same,normalized growth,"locus YHR079C, strain IRE1, active compounds read low",0.985
same,normalized growth,"locus YHR094C, strain hxt1, active compounds read low",0.974
same,normalized growth,"locus YHR129C, strain ARP1, active compounds read low",0.958
same,normalized growth,"locus YHR142W, strain chs7, active compounds read low",0.981
same,normalized growth,"locus YHR200W, strain rpn10, active compounds read low",0.952
same,normalized growth,"locus YIL066C, strain RNR3, active compounds read low",0.915
same,normalized growth,"locus YIL073C, strain SPO22, active compounds read low",0.952
same,normalized growth,"locus YIL125W, strain kgd1, active compounds read low",0.98
same,normalized growth,"locus YIR030C, strain dcg1, active compounds read low",0.98
same,normalized growth,"locus YJL092W, strain hpr5, active compounds read low",0.966
same,normalized growth,"locus YJL095W, strain BCK1 (second series), active compounds read low",0.976
same,normalized growth,"locus YJL095W, strain BCK1, active compounds read low",0.898 and 0.992
same,normalized growth,"locus YJL115W, strain asf1, active compounds read low",0.979
same,normalized growth,"locus YJL129C, strain trk1, active compounds read low",1.01
same,normalized growth,"locus YJL134W, strain LCB3, active compounds read low",0.98
same,normalized growth,"locus YJL154C, strain vps35, active compounds read low",0.985
same,normalized growth,"locus YJL164C, strain tpk1, active compounds read low",0.928
same,normalized growth,"locus YJL166W, strain qcr8, active compounds read low",0.976
same,normalized growth,"locus YJL168C, strain set2, active compounds read low",0.974
same,normalized growth,"locus YJL187C, strain SWE1 (second series), active compounds read low",0.885
same,normalized growth,"locus YJR043C, strain POL32, active compounds read low",0.879
same,normalized growth,"locus YJR066W, strain TOR1, active compounds read low",0.951
